KLF5 inhibitor: inhibitors of KLF5 expression | DLD-1 KLF5 promoter-luciferase reporter, luminescence | actives 0.23% (n = 290,000) | inhibition, % at 5 µM;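 active = inhibition above a per-plate limit of that plate's mean compound inhibition plus 3 SD, cut at about 60% in these data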;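 also: 0% = DMSO wells and 100% = LY294002 at 200 µM; higher means less KLF5 promoter-driven luciferase light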
BaF3 parental: parental Ba/F3 viability inhibition as JAK2V617F counter-screen; CellTiter-Glo ATP luminescence; inhibition, % at 5.6 µM; actives 1.1% (n = 220,000);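 active = inhibition above a per-campaign cutoff, the mean inhibition of all tested compounds plus 3 SD, cut at about 27% in these data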;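 also: 0% = DMSO wells and 100% = JAK Inhibitor I control wells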
Ba/F3 V617F tox: reduce viability of Ba/F3 cells dependent on JAK2V617F; Ba/F3 EpoR-JAK2V617F viability, ATP luminescence; inhibition, % at 5.6 µM; actives 1.1% (n = 220,000);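 active = inhibition above the campaign mean plus 3 SD over all tested compounds, cut at about 24% in these data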;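 also: cytokine-independent growth of Ba/F3 cells driven by EpoR plus mutant JAK2; 0% = DMSO-treated cells and 100% = JAK inhibitor I control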
APP 5UTR inh: APP translation inhibition | AID 1285 | SH-SY5Y APP 5'UTR-luciferase reporter, luminescence | actives 0.82% (n = 190,000) | inhibition, % at 2 µM;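 active = inhibition above a set limit, derived from the sample mean plus 3 SD, cut at about 45% in these data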
aSyn UTR inh: 5' untranslated region of α-synuclein, MLPCN primary screen; inhibition, % (tested at 7.5 µM); alpha-synuclein 5'UTR reporter, inhibitor activity; actives 0.82% (n = 300,000); AID 1813; in the data active = inhibition above about 60%;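 also: H4 neuroglioblastoma cells stably carrying SNCA 5'UTR luciferase fusion; 0% = DMSO wells and 100% = positive control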
IEC-6 cytotox: counter-screen for KLF5 inhibitors: cytotoxicity in IEC-6 cells; IEC-6 cytotoxicity, luminescence viability; inhibition, % at 5 µM; actives 0.78% (n = 290,000); in the data active = inhibition above about 22%;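 also: 0% = plate median of test compound wells and 100% = cytotoxic reference compound wells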
BaF3 parental 2: reduces parental Ba/F3 viability, JAK2V617F counter-screen; shares compounds with Ba/F3 V617F tox; actives 31% (n = 580); CellTiter-Glo luminescence; cells kept alive by added IL-3; inhibition, % at 5.6 µM;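 active = cell growth inhibition above the hit limit set in the earlier mutant JAK2 cell screen, cut at about 27% in these data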;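 also: plate controls were DMSO-treated cells for no effect and JAK Inhibitor I control wells for full effect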
JAK2V617F conf: Ba/F3 EpoR-JAK2V617F viability loss, confirmation. AID 1521. inhibition, % at 5.6 µM. actives 66% (n = 580). CellTiter-Glo luminescence. shares compounds with Ba/F3 V617F tox;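 active = mean inhibition above the hit cutoff derived in the earlier primary screen, cut at about 25% in these data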;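 also: 0% = DMSO-treated cells and 100% = JAK inhibitor I control wells; higher means lower luminescence from reduced cell ATP and viability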
An asterisk follows results filed as active. This is a sample that favours compounds with a hit; in the whole collection about 2.2% have one here.

What do the screens show for `Clc1ccc(-n2nnnc2-c2ccccc2)cc1`?
KLF5 inhibitor: -3; BaF3 parental: 3; Ba/F3 V617F tox: 4; APP 5UTR inh: 4; IEC-6 cytotox: 6

What do the screens show for `O=C(/C=N/NC(=O)c1ccc(Cl)cc1Cl)c1ccccc1`?
KLF5 inhibitor: -25; BaF3 parental: -5; Ba/F3 V617F tox: 2; aSyn UTR inh: -6; IEC-6 cytotox: 4

Results for Cc1csc(NC(=O)c2cc3c(s2)CCCC3)n1 ?
KLF5 inhibitor: -43; BaF3 parental: 8; Ba/F3 V617F tox: 6; APP 5UTR inh: -165; aSyn UTR inh: 29; IEC-6 cytotox: 9

How did COc1ccccc1NC(=O)CSc1nnc(C2CCCCC2)n1-c1ccccc1 do in these assays?
KLF5 inhibitor: 7; BaF3 parental: -2; Ba/F3 V617F tox: 30*; aSyn UTR inh: 21; IEC-6 cytotox: -3; BaF3 parental 2: -2; JAK2V617F conf: 22

How did C=CCOc1nc2c(c(=O)n(C)c(=O)n2C)n1Cc1ccc(Cl)cc1 do in these assays?
KLF5 inhibitor: -3; BaF3 parental: 14; Ba/F3 V617F tox: 24*; APP 5UTR inh: -21; aSyn UTR inh: 22; IEC-6 cytotox: 2; BaF3 parental 2: 62*; JAK2V617F conf: 53*

What do the screens show for `COc1cccc(/C=N/NC(=O)N/N=C/c2cccc(OC)c2O)c1O`?
KLF5 inhibitor: -54; aSyn UTR inh: inconclusive; IEC-6 cytotox: -6

What do the screens show for `O=C(NC(=S)NNC(=O)c1ccccc1O)c1cccs1`?
KLF5 inhibitor: -4; aSyn UTR inh: -38; IEC-6 cytotox: -11

Results for O=C(NC1CC1)C1CCN(C(=O)c2ccccc2Cl)CC1 ?
KLF5 inhibitor: -6; aSyn UTR inh: 13; IEC-6 cytotox: -2

Results for COc1cccc(/C=C/C(=O)OCC(=O)Nc2ccc(N3CCOCC3)cc2)c1OC ?
KLF5 inhibitor: 10; BaF3 parental: 1; Ba/F3 V617F tox: 42*; APP 5UTR inh: -12; aSyn UTR inh: -8; IEC-6 cytotox: 2; BaF3 parental 2: -4; JAK2V617F conf: -5

Results for COCCN(Cc1cc2cc(C)cc(C)c2nc1Cl)C(=O)Nc1ccccc1 ?
KLF5 inhibitor: 3; BaF3 parental: 7; Ba/F3 V617F tox: -1; APP 5UTR inh: -5; aSyn UTR inh: -21; IEC-6 cytotox: -4

What do the screens show for `COc1ccc(NC(=O)O/N=C/c2ccc(Br)cc2)cc1`?
KLF5 inhibitor: -13; aSyn UTR inh: -21; IEC-6 cytotox: -4

Results for CCN(CC)S(=O)(=O)c1cccc(-n2c(O)c(C=Nc3ccccc3C(=O)O)c3ccccc3c2=O)c1 ?
KLF5 inhibitor: -21; BaF3 parental: 10; Ba/F3 V617F tox: 26*; aSyn UTR inh: -58; IEC-6 cytotox: 17; BaF3 parental 2: 9; JAK2V617F conf: 55*

What do the screens show for `Cc1ccccc1-c1nn(-c2ccc(F)cc2F)cc1CNCCCN(C)C`?
KLF5 inhibitor: -34; BaF3 parental: 10; Ba/F3 V617F tox: 26*; APP 5UTR inh: -3; aSyn UTR inh: 15; IEC-6 cytotox: 4; BaF3 parental 2: 3; JAK2V617F conf: 21

What do the screens show for `N#C/C(=C\c1ccc(O)c(O)c1)S(=O)(=O)c1ccccc1`?
KLF5 inhibitor: -23; BaF3 parental: 4; Ba/F3 V617F tox: 24*; APP 5UTR inh: 23; aSyn UTR inh: -5; IEC-6 cytotox: -2; BaF3 parental 2: -5; JAK2V617F conf: 10

Results for COc1ccc(-c2csc(N3CCOCC3)n2)cc1OC ?
KLF5 inhibitor: -110; BaF3 parental: 7; Ba/F3 V617F tox: 5; APP 5UTR inh: -26; aSyn UTR inh: -80; IEC-6 cytotox: -1

Screens from PubChem BioAssay.
